In PubChem BioAssay (NCATS):
Records with an inconclusive call do not appear. Entries that show only a call come without a potency. Activity calls are given as the source filed them. Calls follow the shape of the dose curve; as a rule, active = well fitted curve in the direction sought with a large enough effect; inconclusive = small, poorly fitted or top-dose-only effect, or another doubt; inactive = no such curve, though single readings can be large; an effect the other way counts as inactive or inconclusive.

How the values were obtained:
[1] = qHTS of pediatric cancer cell lines to identify multiple opportunities for drug repurposing: Primary screen for BT-37 cells (AID 1347094); also: potency is read from the fitted curve at half-maximal effect
How it was run: (§1)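 Readout: CellTiter-Glo luminescence, 48 h treatment. Controls DMSO (neutral) and bortezomib 2.3 µM final (positive). Potency and efficacy taken from primary-screen concentration-response curves.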

[2] = qHTS of pediatric cancer cell lines to identify multiple opportunities for drug repurposing: Primary screen for NB-EBc1 cells (AID 1347095); also: potency is read from the fitted curve at half-maximal effect
How it was run: as §1

[3] = qHTS of pediatric cancer cell lines to identify multiple opportunities for drug repurposing: Primary screen for U-2 OS cells (AID 1347096); also: nearly all actives have a fitted effect of over 50% in size
How it was run: (§2)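 Cells (500-1,000/well) in growth media were settled 5 h at 37 degrees C, then given compounds for 48 h. Viability was read as CellTiter-Glo luminescence. Primary runs used MIPE at 11 points (0.78 nM-46 µM) and NPC at 8 points (0.59 nM-46 µM); follow-ups used 11 points.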

[4] = qHTS of pediatric cancer cell lines to identify multiple opportunities for drug repurposing: Primary screen for Saos-2 cells (AID 1347097); also: nearly all actives have a fitted effect of over 40% in size; also: potency is read from the fitted curve at half-maximal effect
How it was run: as §1

[5] = qHTS of pediatric cancer cell lines to identify multiple opportunities for drug repurposing: Primary screen for SK-N-SH cells (AID 1347098); also: nearly all actives have a fitted effect of over 65% in size; also: potency is read from the fitted curve at half-maximal effect
How it was run: (§3)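 Cells (500-1,000/well) rested 5 h, then received compounds for 48 h; metabolically active cells were measured by CellTiter-Glo luminescence. Final concentrations spanned up to 46 µM (MIPE, 11-point) or 0.59 nM-46 µM (NPC, 8-point) in primary screens, 11-point in follow-ups.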

[6] = qHTS of pediatric cancer cell lines to identify multiple opportunities for drug repurposing: Primary screen for NB1643 cells (AID 1347099); also: nearly all actives have a fitted effect of over 50% in size; also: potency is read from the fitted curve at half-maximal effect
How it was run: as §1

[7] = qHTS of pediatric cancer cell lines to identify multiple opportunities for drug repurposing: Primary screen for LAN-5 cells (AID 1347100); also: potency is read from the fitted curve at half-maximal effect
How it was run: as §2

[8] = qHTS of pediatric cancer cell lines to identify multiple opportunities for drug repurposing: Primary screen for BT-12 cells (AID 1347101); also: nearly all actives have a fitted effect of over 25% in size; also: potency is read from the fitted curve at half-maximal effect
How it was run: as §3

[9] = qHTS of pediatric cancer cell lines to identify multiple opportunities for drug repurposing: Primary screen for Rh18 cells (AID 1347102); also: nearly all actives have a fitted effect of over 65% in size; also: potency is read from the fitted curve at half-maximal effect
How it was run: as §2

Structure (SMILES)	Potency [1]	Potency [2]	Potency [3]	Potency [4]	Potency [5]	Potency [6]	Potency [7]	Potency [8]	Potency [9]
CCCCC(CC)COC(=O)c1ccccc1C(=O)O (stereo unspecified)	inactive	inactive	inactive	inactive	inactive	inactive	inactive	inactive	inactive
Nc1ccc(C(=O)OCC(O)CO)cc1 (stereo unspecified)	inactive	inactive	inactive	inactive	inactive	0.001 µM (active)	inactive	inactive	inactive
O=C1Nc2ccccc2C1(c1ccc(O)cc1)c1ccc(O)cc1	inactive	inactive	inactive	inactive			inactive	inactive	
O=C(OCCN1CCOCC1)c1cccnc1Nc1cccc(C(F)(F)F)c1	inactive	inactive	inactive		inactive	inactive	inactive	inactive	inactive
CCOCCn1c(C2CCN(CCc3ccc(C(C)(C)C(=O)O)cc3)CC2)nc2ccccc21	inactive	inactive	inactive	inactive		inactive	inactive	inactive	inactive
Nc1ccc(O)cc1	inactive	inactive	inactive		inactive			inactive	
O=C1OC2(c3ccccc31)c1cc(I)c(O)c(I)c1Oc1c2cc(I)c(O)c1I	inactive	inactive	inactive		inactive		inactive		
CC(C)Cc1ccc(C(C)C(=O)OCc2ccccn2)cc1 (stereo unspecified)	inactive	inactive	inactive	inactive		inactive	inactive	inactive	inactive
Nc1nnnn1-c1ccccc1	inactive	inactive	inactive		inactive	inactive		inactive	
CC(C)C(=O)OCc1cccc(OC(=O)[C@@H]2N3C(=O)[C@@H](NC(=O)Cc4ccccc4)[C@H]3SC2(C)C)c1	inactive	inactive	inactive	inactive	inactive	inactive		inactive	inactive
COc1cc2nc(Cl)nc(N)c2cc1OC	inactive	inactive	inactive	inactive	inactive	inactive			inactive
NCC(=O)O	inactive	inactive	inactive	inactive	inactive	inactive	inactive	inactive	inactive
CCOc1ccc(NS(=O)(=O)c2ccc(N)cc2)nn1	inactive	inactive	inactive	inactive	inactive	inactive	inactive		inactive
Cc1cc(O)c(C)c(C)c1O	inactive	inactive	inactive		inactive	inactive	16.8 µM (active)		inactive
Nc1c[n+](N2CCOCC2)no1	inactive	inactive	inactive		inactive	inactive	inactive	inactive	inactive
CCCCN(CCN(CCCC)C(=O)N1CCOCC1)C(=O)N1CCOCC1	inactive	inactive	inactive	23.7 µM (active)			inactive		inactive
C[C@@H](C1=C(CCN(C)C)Cc2ccccc21)c1ccccn1	inactive	inactive	inactive			inactive	inactive	inactive	inactive
CN(C)CCOC(c1ccccc1)c1ccc(Br)cc1 (stereo unspecified)	inactive	inactive	inactive		15.4 µM (active)	inactive	inactive	inactive	inactive
COC(=O)C1=C(C)NC(C)=C(C(=O)OCCc2ccc(N3CCN(C(c4ccccc4)c4ccccc4)CC3)cc2)C1c1cccc([N+](=O)[O-])c1 (stereo unspecified)	inactive	inactive	inactive	inactive	inactive	inactive	inactive		
c1ccc2occc2c1	inactive	inactive	inactive			inactive	inactive	inactive	inactive
COc1cc2c(cc1OC)C(=O)CC2	inactive	inactive	inactive	inactive	inactive	inactive	inactive	inactive	inactive
N[C@@H](Cc1cc(I)c(O)c(I)c1)C(=O)O	inactive	inactive	inactive		inactive	inactive	inactive	inactive	inactive
Cc1oc(-c2ccccc2)nc1CCC(=O)c1ccc(CC2SC(=O)NC2=O)cc1 (stereo unspecified)	inactive	inactive	inactive	inactive	inactive	inactive			inactive
CC(=O)OC/C=C(C)/C=C/C=C(C)/C=C/C1=C(C)CCCC1(C)C	inactive	inactive	inactive		inactive	inactive	inactive		inactive
CC(C)C(C)(C)C(C)(C)C(C)(C)S	inactive	inactive	inactive	inactive	inactive	inactive	inactive	inactive	inactive
CC(=O)/C=C/C=C1/C2CCC(C2)C1(C)C (stereo unspecified)	inactive	inactive	inactive	inactive	inactive	inactive	inactive	inactive	inactive
COc1c(C)c2c(c(O)c1C/C=C(\C)CCC(=O)OCCN1CCOCC1)C(=O)OC2	0.347 µM (active)	0.188 µM (active)					0.841 µM (active)		
Cc1cccc(N(C)C(=S)Oc2ccc3c(c2)C2CCC3C2)c1 (stereo unspecified)					inactive		inactive		

Structure (SMILES)	Potency [1]	Potency [2]	Potency [3]	Potency [4]	Potency [5]	Potency [6]	Potency [7]	Potency [8]	Potency [9]
O=C(NO)c1ccccc1			inactive				inactive	inactive	
OCCOCCN1CCN(C(c2ccccc2)c2ccc(Cl)cc2)CC1 (stereo unspecified)	inactive		inactive	inactive	inactive	inactive	inactive	inactive	
CCOC(=O)N1CCC(n2c(=O)[nH]c3cc(Cl)ccc32)CC1					inactive	inactive	inactive		inactive
CC(C(O)c1ccccc1)N(C)CCOC(c1ccccc1)c1ccccc1 (stereo unspecified)		inactive			30.7 µM (active)	inactive			
CCC[C@H](N[C@@H](C)C(=O)N1[C@H](C(=O)O)C[C@@H]2CCCC[C@@H]21)C(=O)OCC	inactive	inactive		inactive		inactive	inactive	inactive	inactive
O=C(OCC(O)CO)c1ccccc1Nc1ccnc2c(C(F)(F)F)cccc12 (stereo unspecified)	inactive	inactive				inactive	inactive		inactive
CCCCCCCCCCCCCCCC[N+](C)(C)Cc1ccccc1	30.9 µM (active)						21.1 µM (active)	11 µM (active)	11.9 µM (active)
Nc1cc(C(F)(F)F)ccc1S	inactive						inactive		
COC(=O)C1=C(C)NC(COC(N)=O)=C(C(=O)OC(C)C)C1c1cccc(Cl)c1Cl (stereo unspecified)		inactive			24.4 µM (active)		inactive		inactive
c1ccc(C(O[C@H]2CCCN(CCc3ccc4c(c3)OCO4)C2)c2ccccc2)cc1		inactive	inactive	inactive		inactive	inactive	inactive	inactive
CCOC(=O)c1ccc(O)c(O)c1	inactive		inactive		inactive	inactive			inactive
CN1CCCN=C1/C=C/c1cccs1	inactive	inactive			inactive	inactive	inactive	inactive	inactive
CCCCCOc1ccccc1/C(=C\SC)n1ccnc1			inactive				inactive		inactive
CCCCCCOC(=O)NC(=N)c1ccc(NCc2nc3cc(C(=O)N(CCC(=O)OCC)c4ccccn4)ccc3n2C)cc1			inactive			inactive			inactive
Cc1cccc(N(C)C(=S)Oc2ccc3c(c2)CCC3)c1	inactive		inactive			inactive	inactive		
Cc1c(C)c2c(c(C)c1OC(=O)CCC(=O)OCCO)CC[C@@](C)(CCC[C@H](C)CCC[C@H](C)CCCC(C)C)O2			inactive	inactive					
CC(CC1c2ccccc2CCc2ccccc21)CN(C)C (stereo unspecified)		inactive	inactive			inactive	inactive		inactive
CCCC(=O)O[C@]1(C(=O)CCl)[C@@H](C)C[C@H]2[C@@H]3CCC4=CC(=O)C=C[C@]4(C)[C@@]3(F)C(=O)C[C@@]21C			inactive		inactive	inactive			inactive
NC(=O)C1(N2CCCCC2)CCN(CCCN2c3ccccc3CCc3ccc(Cl)cc32)CC1				21.1 µM (active)	13.7 µM (active)			19.5 µM (active)	
Cc1cc(OCCOCC[N+](C)(C)Cc2ccccc2)ccc1C(C)(C)CC(C)(C)C	0.001 µM (active)			13.3 µM (active)	34.4 µM (active)	inactive	21.1 µM (active)	6.17 µM (active)	10.6 µM (active)
CN1CCCN(C(c2ccccc2)c2ccc(Cl)cc2)CC1 (stereo unspecified)		inactive	inactive		15.4 µM (active)				
CC(=O)Oc1ccc(C2(c3ccc(OC(C)=O)cc3)Oc3ccccc3NC2=O)cc1				11.9 µM (active)					inactive
CC(=O)[C@H]1CC[C@H]2[C@@H]3C=CC4=CC(=O)CC[C@@]4(C)[C@@H]3CC[C@]12C	inactive			inactive	inactive	inactive		inactive	inactive
O=C(CCC1CCN(Cc2ccccc2)CC1)c1ccc2c(c1)NCCCC2		inactive	inactive	inactive	30.7 µM (active)	inactive	inactive		inactive
Nc1ccc2cc3ccc(N)cc3nc2c1	9.78 µM (active)	4.73 µM (active)			7.7 µM (active)		4.22 µM (active)	7.77 µM (active)	
OC(CCCN1CCCCC1)(c1ccccc1)c1ccccc1	inactive	inactive		inactive		inactive	inactive		inactive
CC(C)C[C@H](NC(=O)CNC(=O)[C@H](Cc1ccc(O)cc1)NC(=O)[C@H](CO)NC(=O)[C@H](Cc1c[nH]c2ccccc12)NC(=O)[C@H](Cc1cnc[nH]1)NC(=O)[C@@H]1CCC(=O)N1)C(=O)N[C@@H](CCCN=C(N)N)C(=O)N1CCC[C@H]1C(=O)NCC(N)=O (stereo in doubt)	inactive		inactive	inactive	inactive	inactive	inactive	inactive	inactive
